Reference: the supplement of paper PMC10849652
About 7,900 targets were measured; listed, in parts, are those with a hit and a random draw of the rest. About 0.6% of all pairs of compound and target were hits. Values without a mark were called inactive.

Compound: CC[C@@H]1C(=O)N(C)c2cnc(Nc3ccc(C(=O)NC4CCN(C)CC4)cc3OC)nc2N1C1CCCC1
Assay: log2 fold change, soluble protein after heating vs DMSO (PISA); higher = thermal stabilisation; K562 cells, 10 uM, 30 min; active = over 0.2 and 3.5 SD of the protein, either way, in both replicates (recomputed)
Summary of the method: (§1)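 Soluble protein was defined as the supernatant after 21,000xg for 90 min. It came from K562 cells at 2×10^6 cells/mL given 10 μM compound for 30 min, heated in aliquots for 3 min across 48°C-58°C, pooled, and extracted in PBS with 0.5% NP-40 at 4°C, and was quantified by TMTpro 16plex LC-MS/MS with equalised channel sums. Thermal stability against control samples, from duplicates, is reported as log2 fold change.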

UniProt Q5T8P6, sequence (Q5T8P6 whole entry, looked up): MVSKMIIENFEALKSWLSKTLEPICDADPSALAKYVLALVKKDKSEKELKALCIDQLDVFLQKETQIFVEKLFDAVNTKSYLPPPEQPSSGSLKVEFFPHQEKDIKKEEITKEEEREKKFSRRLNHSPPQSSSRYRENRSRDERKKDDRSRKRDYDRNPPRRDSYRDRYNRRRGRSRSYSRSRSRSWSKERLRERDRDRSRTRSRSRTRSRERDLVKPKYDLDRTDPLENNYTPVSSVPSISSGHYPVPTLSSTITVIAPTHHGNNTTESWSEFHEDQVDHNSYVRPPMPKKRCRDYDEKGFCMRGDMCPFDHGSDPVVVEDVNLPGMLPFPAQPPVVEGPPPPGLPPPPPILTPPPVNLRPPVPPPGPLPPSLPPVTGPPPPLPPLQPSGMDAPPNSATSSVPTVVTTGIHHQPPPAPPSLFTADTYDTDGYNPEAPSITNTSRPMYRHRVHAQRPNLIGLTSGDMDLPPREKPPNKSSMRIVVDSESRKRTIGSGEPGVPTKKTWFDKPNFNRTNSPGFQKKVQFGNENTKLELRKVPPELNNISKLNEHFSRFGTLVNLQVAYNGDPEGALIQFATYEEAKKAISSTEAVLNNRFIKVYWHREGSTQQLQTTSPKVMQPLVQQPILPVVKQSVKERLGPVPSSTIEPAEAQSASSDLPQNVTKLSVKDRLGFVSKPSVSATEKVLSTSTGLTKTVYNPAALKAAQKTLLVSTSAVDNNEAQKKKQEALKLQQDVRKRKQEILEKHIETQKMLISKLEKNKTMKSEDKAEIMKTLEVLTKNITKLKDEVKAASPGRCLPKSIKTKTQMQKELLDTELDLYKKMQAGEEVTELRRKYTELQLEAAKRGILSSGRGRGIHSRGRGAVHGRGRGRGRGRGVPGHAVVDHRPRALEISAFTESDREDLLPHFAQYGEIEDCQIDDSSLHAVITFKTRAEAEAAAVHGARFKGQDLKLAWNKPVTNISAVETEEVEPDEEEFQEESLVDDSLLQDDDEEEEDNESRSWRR
UniProt Q8NBN7, sequence (Q8NBN7 whole entry, looked up): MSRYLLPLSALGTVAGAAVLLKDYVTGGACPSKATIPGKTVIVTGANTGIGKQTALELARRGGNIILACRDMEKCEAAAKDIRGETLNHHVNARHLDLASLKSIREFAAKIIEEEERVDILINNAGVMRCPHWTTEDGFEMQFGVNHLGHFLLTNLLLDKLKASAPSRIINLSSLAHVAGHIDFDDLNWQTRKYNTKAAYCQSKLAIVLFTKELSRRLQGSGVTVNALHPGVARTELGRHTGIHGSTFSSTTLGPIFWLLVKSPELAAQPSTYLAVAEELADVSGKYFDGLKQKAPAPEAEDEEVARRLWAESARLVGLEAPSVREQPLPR
UniProt O94885, sequence (O94885 whole entry, looked up): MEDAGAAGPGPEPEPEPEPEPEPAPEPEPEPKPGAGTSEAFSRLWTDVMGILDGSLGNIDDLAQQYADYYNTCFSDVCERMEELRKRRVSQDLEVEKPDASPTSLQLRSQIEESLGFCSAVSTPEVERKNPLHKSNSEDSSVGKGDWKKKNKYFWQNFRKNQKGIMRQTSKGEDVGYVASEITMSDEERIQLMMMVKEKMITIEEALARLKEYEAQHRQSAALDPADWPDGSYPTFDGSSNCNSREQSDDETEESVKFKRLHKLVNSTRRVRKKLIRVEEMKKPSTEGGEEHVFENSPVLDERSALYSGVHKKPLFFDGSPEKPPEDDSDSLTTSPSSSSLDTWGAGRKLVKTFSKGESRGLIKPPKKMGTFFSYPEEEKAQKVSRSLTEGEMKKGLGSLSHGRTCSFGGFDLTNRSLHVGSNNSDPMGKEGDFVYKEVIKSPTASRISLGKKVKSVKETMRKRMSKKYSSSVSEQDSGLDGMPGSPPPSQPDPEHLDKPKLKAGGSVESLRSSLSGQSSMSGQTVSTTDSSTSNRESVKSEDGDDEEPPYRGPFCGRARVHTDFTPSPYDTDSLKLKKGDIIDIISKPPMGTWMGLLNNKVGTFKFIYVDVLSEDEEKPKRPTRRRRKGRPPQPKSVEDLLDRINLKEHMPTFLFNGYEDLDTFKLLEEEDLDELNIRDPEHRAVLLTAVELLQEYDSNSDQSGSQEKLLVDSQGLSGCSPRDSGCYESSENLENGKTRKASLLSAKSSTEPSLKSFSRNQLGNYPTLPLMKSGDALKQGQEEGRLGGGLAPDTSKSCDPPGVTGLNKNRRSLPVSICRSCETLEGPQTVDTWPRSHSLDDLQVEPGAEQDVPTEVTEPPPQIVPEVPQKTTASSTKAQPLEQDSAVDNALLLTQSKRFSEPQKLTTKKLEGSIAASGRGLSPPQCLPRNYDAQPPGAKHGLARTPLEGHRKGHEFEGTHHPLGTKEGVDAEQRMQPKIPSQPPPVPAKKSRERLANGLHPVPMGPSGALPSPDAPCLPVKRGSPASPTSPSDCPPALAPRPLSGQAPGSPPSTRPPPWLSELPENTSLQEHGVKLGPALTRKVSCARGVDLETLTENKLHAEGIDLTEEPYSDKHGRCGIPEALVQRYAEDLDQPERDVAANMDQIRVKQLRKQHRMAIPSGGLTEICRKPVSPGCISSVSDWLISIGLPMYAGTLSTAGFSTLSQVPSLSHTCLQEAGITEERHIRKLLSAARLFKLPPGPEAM
UniProt O95470, sequence (O95470 whole entry, looked up): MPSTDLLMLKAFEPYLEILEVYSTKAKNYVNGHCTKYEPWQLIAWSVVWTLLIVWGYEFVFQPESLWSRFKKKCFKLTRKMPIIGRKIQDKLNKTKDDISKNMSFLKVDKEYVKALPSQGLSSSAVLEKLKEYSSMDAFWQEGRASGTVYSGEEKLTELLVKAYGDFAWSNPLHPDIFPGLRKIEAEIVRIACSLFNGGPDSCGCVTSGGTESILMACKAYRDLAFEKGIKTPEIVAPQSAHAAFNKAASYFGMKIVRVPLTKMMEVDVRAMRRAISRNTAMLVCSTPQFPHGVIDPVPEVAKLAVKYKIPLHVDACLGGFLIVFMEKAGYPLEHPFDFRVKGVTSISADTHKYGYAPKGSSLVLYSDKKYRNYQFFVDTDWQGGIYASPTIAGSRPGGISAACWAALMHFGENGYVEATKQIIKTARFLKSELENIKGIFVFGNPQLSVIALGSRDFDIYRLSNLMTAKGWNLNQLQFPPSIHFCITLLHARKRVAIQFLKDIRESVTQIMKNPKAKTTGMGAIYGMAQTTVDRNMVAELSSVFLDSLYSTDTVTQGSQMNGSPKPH
UniProt P06400, sequence (P06400 whole entry, looked up): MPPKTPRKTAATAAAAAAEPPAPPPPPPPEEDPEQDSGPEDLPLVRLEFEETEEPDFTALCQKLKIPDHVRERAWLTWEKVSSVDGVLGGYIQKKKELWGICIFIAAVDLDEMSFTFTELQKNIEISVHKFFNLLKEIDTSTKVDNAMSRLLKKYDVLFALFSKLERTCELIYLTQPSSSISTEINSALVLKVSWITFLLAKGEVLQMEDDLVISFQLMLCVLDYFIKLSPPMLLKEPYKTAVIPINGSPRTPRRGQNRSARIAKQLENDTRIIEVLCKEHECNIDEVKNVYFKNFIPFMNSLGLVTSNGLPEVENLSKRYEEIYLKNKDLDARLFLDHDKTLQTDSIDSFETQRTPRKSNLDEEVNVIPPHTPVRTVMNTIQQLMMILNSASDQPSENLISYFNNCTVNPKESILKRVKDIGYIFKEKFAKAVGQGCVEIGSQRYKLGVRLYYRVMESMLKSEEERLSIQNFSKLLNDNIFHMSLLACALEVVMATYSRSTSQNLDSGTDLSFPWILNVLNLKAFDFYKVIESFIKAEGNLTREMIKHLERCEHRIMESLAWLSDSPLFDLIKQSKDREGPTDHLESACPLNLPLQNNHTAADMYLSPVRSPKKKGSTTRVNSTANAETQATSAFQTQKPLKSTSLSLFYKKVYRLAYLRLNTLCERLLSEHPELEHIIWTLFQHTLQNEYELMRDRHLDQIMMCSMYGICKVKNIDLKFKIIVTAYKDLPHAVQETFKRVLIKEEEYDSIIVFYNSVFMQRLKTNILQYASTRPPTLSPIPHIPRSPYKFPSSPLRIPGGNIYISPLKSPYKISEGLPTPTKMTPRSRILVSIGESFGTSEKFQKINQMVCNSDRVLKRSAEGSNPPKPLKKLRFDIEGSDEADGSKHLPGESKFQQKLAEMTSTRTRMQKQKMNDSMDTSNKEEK
UniProt P18754, sequence (P18754 whole entry, looked up): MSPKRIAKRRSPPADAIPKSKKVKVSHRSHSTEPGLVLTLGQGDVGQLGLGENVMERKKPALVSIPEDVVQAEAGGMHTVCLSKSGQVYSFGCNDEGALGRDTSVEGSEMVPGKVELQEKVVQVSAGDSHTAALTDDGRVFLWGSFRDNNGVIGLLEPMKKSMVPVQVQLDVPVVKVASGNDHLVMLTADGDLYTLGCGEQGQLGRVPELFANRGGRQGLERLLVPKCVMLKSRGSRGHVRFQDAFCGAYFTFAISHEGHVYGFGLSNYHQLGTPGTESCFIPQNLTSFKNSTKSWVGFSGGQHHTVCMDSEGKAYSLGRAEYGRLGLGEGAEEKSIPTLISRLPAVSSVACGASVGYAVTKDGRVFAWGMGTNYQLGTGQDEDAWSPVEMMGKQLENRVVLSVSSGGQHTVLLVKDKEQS
UniProt O14730, sequence (O14730 whole entry, looked up): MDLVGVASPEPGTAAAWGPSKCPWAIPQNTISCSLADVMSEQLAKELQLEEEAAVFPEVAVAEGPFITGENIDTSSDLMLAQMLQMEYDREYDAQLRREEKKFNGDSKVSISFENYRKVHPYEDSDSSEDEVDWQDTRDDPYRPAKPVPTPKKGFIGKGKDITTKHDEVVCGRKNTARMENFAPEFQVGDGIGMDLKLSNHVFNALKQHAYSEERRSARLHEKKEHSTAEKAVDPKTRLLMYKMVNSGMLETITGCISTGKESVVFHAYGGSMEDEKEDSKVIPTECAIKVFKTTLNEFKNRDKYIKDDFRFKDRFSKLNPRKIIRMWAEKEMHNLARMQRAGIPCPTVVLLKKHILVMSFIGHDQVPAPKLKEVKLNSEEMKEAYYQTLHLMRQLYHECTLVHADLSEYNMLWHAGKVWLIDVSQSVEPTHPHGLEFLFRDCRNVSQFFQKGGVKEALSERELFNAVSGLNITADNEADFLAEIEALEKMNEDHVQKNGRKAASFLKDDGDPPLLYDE

Target | log2 fold change
RUNX1 isoform 8 (UniProt Q01196) | -0.331
RPS12 (UniProt P25398) | 0.108
SLC18B1 (UniProt Q6NT16) | 0.031
SHROOM2 (UniProt Q13796) | 0.027
RNASEH2A (UniProt O75792) | -0.062
RIPK1 (UniProt Q13546) | -0.069
SERPINA7 (UniProt P05543) | 0.055
SH3GL1 (UniProt Q99961) | -0.137
RMC1 (UniProt Q96DM3) | -0.192
SGPL1 (UniProt O95470) | 0
RSPRY1 (UniProt Q96DX4) | 0.082
SELENOH (UniProt Q8IZQ5) | 0.001
SCD (UniProt O00767) | 0
SKP1 (UniProt P63208) | -0.012
SENP6 (UniProt Q9GZR1) | -0.086
RPP25L (UniProt Q8N5L8) | 0.144
RHOA (UniProt P61586) | -0.098

Target | log2 fold change
RRS1 (UniProt Q15050) | 0.291
RPS2 (UniProt P15880) | 0.168
RB1 (UniProt P06400) | 0.018
RBM12 (UniProt Q9NTZ6) | -0.181
SASH1 (UniProt O94885) | -0.136
RCC1 isoform 2 (UniProt P18754) | -0.037
RBM26 isoform 2 (UniProt Q5T8P6) | -0.207
SETD3 (UniProt Q86TU7) | -0.017
RANBP2 (UniProt P49792) | 0.058
RDH13 (UniProt Q8NBN7) | -0.154
SAAL1 (UniProt Q96ER3) | -0.167
SDHAF2 (UniProt Q9NX18) | 0.089
RPS18 (UniProt P62269) | 0.158
RPTOR (UniProt Q8N122) | -0.116
RELA (UniProt Q04206) | -0.063
RPS6KA1 isoform 2 (UniProt Q15418) | -0.223
RIOK3 (UniProt O14730) | 0.084

Compound: CC[C@@H]1C(=O)N(C)c2cnc(Nc3ccc(C(=O)N[C@H]4CC[C@H](N5CCN(CC6CC6)CC5)CC4)cc3OC)nc2N1C(C)C [volasertib]
Assay: as above
Summary of the method: as §1

Target | log2 fold change
RUNX1 isoform 8 (UniProt Q01196) | -0.434 (active)
RPS12 (UniProt P25398) | 0.219
SLC18B1 (UniProt Q6NT16) | -0.114
SHROOM2 (UniProt Q13796) | 0.068
RNASEH2A (UniProt O75792) | -0.075
RIPK1 (UniProt Q13546) | -0.478 (active)
SERPINA7 (UniProt P05543) | 0.309
SH3GL1 (UniProt Q99961) | -0.459 (active)
RMC1 (UniProt Q96DM3) | -0.416 (active)
SGPL1 (UniProt O95470) | -0.04
RSPRY1 (UniProt Q96DX4) | -0.001
SELENOH (UniProt Q8IZQ5) | 0.01
SCD (UniProt O00767) | 0.009
SKP1 (UniProt P63208) | -0.02
SENP6 (UniProt Q9GZR1) | -0.07
RPP25L (UniProt Q8N5L8) | 0.115
RHOA (UniProt P61586) | 0.134

Target | log2 fold change
RRS1 (UniProt Q15050) | 0.286
RPS2 (UniProt P15880) | 0.348
RB1 (UniProt P06400) | 0.034
RBM12 (UniProt Q9NTZ6) | -0.437 (active)
SASH1 (UniProt O94885) | -0.308 (active)
RCC1 isoform 2 (UniProt P18754) | -0.063
RBM26 isoform 2 (UniProt Q5T8P6) | -0.299
SETD3 (UniProt Q86TU7) | -0.018
RANBP2 (UniProt P49792) | -0.006
RDH13 (UniProt Q8NBN7) | -0.06
SAAL1 (UniProt Q96ER3) | -0.245 (active)
SDHAF2 (UniProt Q9NX18) | 0.093
RPS18 (UniProt P62269) | 0.3
RPTOR (UniProt Q8N122) | -0.237 (active)
RELA (UniProt Q04206) | -0.263 (active)
RPS6KA1 isoform 2 (UniProt Q15418) | -0.212
RIOK3 (UniProt O14730) | 0.04

Compound: CC[C@H](C)N1C=C(C2=C(C=C(C=C21)C3=CN=C(C=C3)N4CCNCC4)C(=O)NCC5=C(C=C(NC5=O)C)C)C
Assay: as above
Summary of the method: as §1

Target | log2 fold change
RUNX1 isoform 8 (UniProt Q01196) | 0.086
RPS12 (UniProt P25398) | 0.038
SLC18B1 (UniProt Q6NT16) | -0.034
SHROOM2 (UniProt Q13796) | -0.243
RNASEH2A (UniProt O75792) | 0.068
RIPK1 (UniProt Q13546) | 0.12
SERPINA7 (UniProt P05543) | 0.044
SH3GL1 (UniProt Q99961) | 0.082
RMC1 (UniProt Q96DM3) | 0.095
SGPL1 (UniProt O95470) | -0.002
RSPRY1 (UniProt Q96DX4) | -0.019
SELENOH (UniProt Q8IZQ5) | -0.05
SCD (UniProt O00767) | -0.063
SKP1 (UniProt P63208) | -0.027
SENP6 (UniProt Q9GZR1) | -0.044
RPP25L (UniProt Q8N5L8) | -0.042
RHOA (UniProt P61586) | 0.065

Target | log2 fold change
RRS1 (UniProt Q15050) | 0.023
RPS2 (UniProt P15880) | 0.021
RB1 (UniProt P06400) | 0.016
RBM12 (UniProt Q9NTZ6) | 0.114
SASH1 (UniProt O94885) | 0.044
RCC1 isoform 2 (UniProt P18754) | 0.044
RBM26 isoform 2 (UniProt Q5T8P6) | 0.151
SETD3 (UniProt Q86TU7) | 0.055
RANBP2 (UniProt P49792) | -0.008
RDH13 (UniProt Q8NBN7) | 0.06
SAAL1 (UniProt Q96ER3) | 0.001
SDHAF2 (UniProt Q9NX18) | -0.081
RPS18 (UniProt P62269) | -0.011
RPTOR (UniProt Q8N122) | 0.064
RELA (UniProt Q04206) | 0.013
RPS6KA1 isoform 2 (UniProt Q15418) | 0.053
RIOK3 (UniProt O14730) | -0.01
